Results reported in PubChem BioAssay AID1159580 (chemical genetic matrix, 2015).
Several values for one entry are separate records, joined by “and”; a condition that tells them apart may be missing. Identical values can stand only once. About 2,000 (36%) of roughly 5,500 compounds were called active. Another 18% or so got no clear call; they are omitted. Rule as the data show it: active = normalized growth mostly below about 0.91 (no sharp cut-off); inconclusive = no clear call, values can overlap the other calls; inactive = mostly above about 0.92. The list shows a part of the results.

Assay: chemical genetic growth profiling, strain panel (AID 1159580);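 also: tested at 20 µM; growth read once vehicle control cultures reached saturation at 30 °C; 1 = growth at the plate median or of vehicle wells; lower values mean less growth of the strain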
Details: growth OD

Measured: normalized growth

NC(N)=Nc1nc(CSCCC(N)=NS(N)(=O)=O)cs1
inactive: S. cerevisiae deletion strains, locus YKL009W, strain mrt4, hits give low values 1.04 | S. cerevisiae deletion strains, locus YKL068W, hits give low values 1.01 | S. cerevisiae deletion strains, locus YKL085W, strain MDH1 (second series), hits give low values 0.987 | S. cerevisiae deletion strains, locus YKL085W, strain MDH1, hits give low values 0.987 | S. cerevisiae deletion strains, locus YKL160W, strain elf1, hits give low values 0.974 | S. cerevisiae deletion strains, locus YKL190W, strain CNB1, hits give low values 1 | S. cerevisiae deletion strains, locus YKR001C, strain vps1, hits give low values 1.01 | S. cerevisiae deletion strains, locus YKR026C, strain gcn3, hits give low values 0.981 | S. cerevisiae deletion strains, locus YKR091W, strain srl3, hits give low values 0.97 | S. cerevisiae deletion strains, locus YLL001W, strain dnm1, hits give low values 0.933 | S. cerevisiae deletion strains, locus YLL026W, hits give low values 0.992 | S. cerevisiae deletion strains, locus YLL041C, strain sdh2, hits give low values 0.995 | S. cerevisiae deletion strains, locus YLR027C, strain aat2, hits give low values 0.987 | S. cerevisiae deletion strains, locus YLR039C, strain RIC1, hits give low values 0.979 | S. cerevisiae deletion strains, locus YLR058C, strain SHM2, hits give low values 1.02 | S. cerevisiae deletion strains, locus YLR102C, strain apc9, hits give low values 1.01 | S. cerevisiae deletion strains, locus YLR113W, strain HOG1, hits give low values 0.97 | S. cerevisiae deletion strains, locus YLR221C, strain rsa3, hits give low values 0.99 | S. cerevisiae deletion strains, locus YLR258W, strain gsy2, hits give low values 0.998 | S. cerevisiae deletion strains, locus YLR262C, strain YPT6 (second series), hits give low values 0.961 | S. cerevisiae deletion strains, locus YLR262C, strain YPT6, hits give low values 0.979 | S. cerevisiae deletion strains, locus YLR268W, strain sec22, hits give low values 1.05 | S. cerevisiae deletion strains, locus YLR320W, strain mms22, hits give low values 1.01 | S. cerevisiae deletion strains, locus YLR330W, strain CHS5, hits give low values 0.996 | S. cerevisiae deletion strains, locus YLR342W, strain FKS1 (second series), hits give low values 1.02 | S. cerevisiae deletion strains, locus YLR342W, strain FKS1, hits give low values 0.983 | S. cerevisiae deletion strains, locus YLR357W, strain rsc2, hits give low values 1.04 | S. cerevisiae deletion strains, locus YLR370C, strain arc18, hits give low values 0.972 | S. cerevisiae deletion strains, locus YLR371W, strain rom2, hits give low values 1.01 | S. cerevisiae deletion strains, locus YLR384C, strain iki3, hits give low values 0.963 | S. cerevisiae deletion strains, locus YLR418C, strain cdc73, hits give low values 0.999 | S. cerevisiae deletion strains, locus YML016C, strain PPZ1, hits give low values 0.997 | S. cerevisiae deletion strains, locus YML032C, strain rad52, hits give low values 1.02 | S. cerevisiae deletion strains, locus YML120C, strain ndi1, hits give low values 0.977 | S. cerevisiae deletion strains, locus YML124C, strain tub3, hits give low values 1 | S. cerevisiae deletion strains, locus YMR058W, strain fet3, hits give low values 0.991 | S. cerevisiae deletion strains, locus YMR078C, strain ctf18, hits give low values 1.02 | S. cerevisiae deletion strains, locus YMR125W, strain sto1, hits give low values 0.956 | S. cerevisiae deletion strains, locus YMR129W, hits give low values 0.99 | S. cerevisiae deletion strains, locus YMR205C, strain PFK2, hits give low values 0.988 | S. cerevisiae deletion strains, locus YMR223W, strain ubp8, hits give low values 1.01 | S. cerevisiae deletion strains, locus YMR231W, strain pep5, hits give low values 0.971 | S. cerevisiae deletion strains, locus YMR263W, strain SAP30, hits give low values 1.01 | S. cerevisiae deletion strains, locus YMR307W, strain GAS1, hits give low values 0.95 | S. cerevisiae deletion strains, locus YNL067W, strain RPL9B, hits give low values 1.01 | S. cerevisiae deletion strains, locus YNL071W, strain lat1, hits give low values 0.996 | S. cerevisiae deletion strains, locus YNL128W, strain TEP1, hits give low values 1.01 | S. cerevisiae deletion strains, locus YNL153C, strain GIM3, hits give low values 1.01 | S. cerevisiae deletion strains, locus YNL175C, strain NOP13, hits give low values 1.01 | S. cerevisiae deletion strains, locus YNL183C, strain NPR1, hits give low values 0.931 | S. cerevisiae deletion strains, locus YNL197C, strain WHI3, hits give low values 1.01 | S. cerevisiae deletion strains, locus YNL209W, strain ssb2, hits give low values 0.993 | S. cerevisiae deletion strains, locus YNL224C, strain SQS1, hits give low values 0.986 | S. cerevisiae deletion strains, locus YNL233W, strain BNI4, hits give low values 1.01 | S. cerevisiae deletion strains, locus YNL248C, strain rpa49, hits give low values 0.994 | S. cerevisiae deletion strains, locus YNL250W, strain rad50, hits give low values 1 | S. cerevisiae deletion strains, locus YNL271C, strain bni1, hits give low values 1.01 | S. cerevisiae deletion strains, locus YNL298W, strain CLA4, hits give low values 1.02 | S. cerevisiae deletion strains, locus YNL307C, strain MCK1, hits give low values 1.01 | S. cerevisiae deletion strains, locus YNL322C, strain KRE1 (second series), hits give low values 0.963 | S. cerevisiae deletion strains, locus YNL322C, strain KRE1, hits give low values 1 and 1.01 | S. cerevisiae deletion strains, locus YNR049C, strain mso1, hits give low values 0.972 | S. cerevisiae deletion strains, locus YNR052C, strain pop2, hits give low values 1.02 | S. cerevisiae deletion strains, locus YOL006C, strain TOP1, hits give low values 1.06 | S. cerevisiae deletion strains, locus YOL012C, strain htz1 0.851 | S. cerevisiae deletion strains, locus YOL147C, strain pex11, hits give low values 1.01 | S. cerevisiae deletion strains, locus YOR001W, strain rrp6, hits give low values 0.972 | S. cerevisiae deletion strains, locus YOR061W, strain CKA2, hits give low values 1 | S. cerevisiae deletion strains, locus YOR069W, strain VPS5, hits give low values 1.01 | S. cerevisiae deletion strains, locus YOR070C, strain gyp1, hits give low values 0.982 | S. cerevisiae deletion strains, locus YOR080W, strain dia2, hits give low values 0.97 | S. cerevisiae deletion strains, locus YOR083W, strain WHI5 (second series), hits give low values 0.992 | S. cerevisiae deletion strains, locus YOR083W, strain WHI5, hits give low values 0.965 | S. cerevisiae deletion strains, locus YOR106W, strain vam3, hits give low values 0.96 | S. cerevisiae deletion strains, locus YOR136W, strain idh2, hits give low values 1 | S. cerevisiae deletion strains, locus YOR144C, strain elg1, hits give low values 1.01 | S. cerevisiae deletion strains, locus YOR184W, strain ser1, hits give low values 1 | S. cerevisiae deletion strains, locus YOR231W, strain MKK1, hits give low values 0.959 | S. cerevisiae deletion strains, locus YOR265W, strain rbl2, hits give low values 0.986 | S. cerevisiae deletion strains, locus YOR270C, strain vph1, hits give low values 0.966 | S. cerevisiae deletion strains, locus YOR290C, strain snf2, hits give low values 1 | S. cerevisiae deletion strains, locus YOR316C, strain cot1, hits give low values 1 | S. cerevisiae deletion strains, locus YPL051W, strain arl3, hits give low values 0.99 | S. cerevisiae deletion strains, locus YPL055C, strain LGE1, hits give low values 0.97 | S. cerevisiae deletion strains, locus YPL078C, strain atp4, hits give low values 0.968 | S. cerevisiae deletion strains, locus YPL106C, strain sse1, hits give low values 0.999 | S. cerevisiae deletion strains, locus YPL240C, strain hsp82, hits give low values 1 | S. cerevisiae deletion strains, locus YPL241C, strain CIN2, hits give low values 0.997 and 1.01 | S. cerevisiae deletion strains, locus YPL256C, strain CLN2, hits give low values 0.961 | S. cerevisiae deletion strains, locus YPR119W, strain clb2, hits give low values 1 | S. cerevisiae deletion strains, locus YPR141C, strain kar3, hits give low values 1 | S. cerevisiae deletion strains, locus YPR163C, strain tif3, hits give low values 1.02 | S. cerevisiae deletion strains, locus YPR167C, strain met16, hits give low values 1.01 | S. cerevisiae deletion strains, strain wtn01, hits give low values 1.02 | S. cerevisiae strains, strain wild type, hits give low values 1
